Reference: PubChem BioAssay (Tox21)
Values without a mark were called inactive. Results filed as inconclusive are left out. Entries that show only a call come without a potency. Activity calls are given as the source filed them. Unless noted, the call rests on the fitted dose curve; in most records, active means well fitted curve in the direction sought with a large enough effect in the repeat runs; inconclusive means weak or mixed curves; inactive means no such curve, though single readings can be large; an effect the other way counts as inactive or inconclusive.

Columns and labels:
[1] = molecular target: Thyrotropin-releasing hormone receptor (Homo sapiens) (UniProt P34981); experiment: qHTS assay to identify small molecule agonists of the thyrotropin-releasing hormone receptor (TRHR) signaling pathway (AID 1346891; calls by dose curve; further: series mostly up to about 58 µM)
Thyrotropin-releasing hormone receptor (Homo sapiens), sequence (P34981 whole entry, looked up): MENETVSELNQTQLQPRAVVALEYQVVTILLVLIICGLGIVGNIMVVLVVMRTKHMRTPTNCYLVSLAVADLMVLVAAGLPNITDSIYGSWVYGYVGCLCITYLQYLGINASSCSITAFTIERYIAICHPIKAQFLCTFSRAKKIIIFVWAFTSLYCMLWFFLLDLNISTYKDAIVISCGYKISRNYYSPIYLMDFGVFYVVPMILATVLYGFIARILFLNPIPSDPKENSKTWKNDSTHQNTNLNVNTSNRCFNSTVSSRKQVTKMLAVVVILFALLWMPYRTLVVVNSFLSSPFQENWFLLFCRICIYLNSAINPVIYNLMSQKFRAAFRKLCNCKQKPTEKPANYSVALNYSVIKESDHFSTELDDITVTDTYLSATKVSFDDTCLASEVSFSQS
Summary of the method: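 Screening of agonists relied on calcium signalling in HEK293 cells expressing human TRHR: dye loading 2 h at 37 °C preceded compound addition and a 3-min fluorescence time course.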

[2] = Human pregnane X receptor (PXR) small molecule agonists, qHTS cell viability counter screen (AID 1346977); further: nearly all actives have a fitted effect of over 50% in size; further: potency means the concentration at half of the fitted maximal effect
Summary of the method: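 Tox21 qHTS format; PXR-Luc HepG2, 2,000/well, charcoal-stripped FBS 5%. Cpd exposure 24hr. Read: CellTiter-Fluor fluorescence, multiplexed with luciferase.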

[3] = Caspase-3/7 induction in HepG2 cells by small molecules, qHTS assay (AID 1346978); further: nearly all actives have a fitted effect of over 15% in size
Summary of the method: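 Wild-type HepG2 cells, 2,000/well, settled 5 hr at 37 C and 5% CO2, then compound-treated for 17 hr; caspase-3/7 activity read by luminescent Caspase-Glo 3/7 after 30 min at room temperature.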

[4] = Caspase-3/7 induction in CHO-K1 cells by small molecules, qHTS cell viability counter screen (AID 1346979); further: nearly all actives have a fitted effect of over 35% in size; further: potency means the concentration at half of the fitted maximal effect
Summary of the method: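 CellTiter-Fluor viability check, qHTS format: wild-type CHO-K1, 16hr compound treatment, 1hr reagent incubation, fluorescence read.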

[5] = Caspase-3/7 induction in CHO-K1 cells by small molecules, qHTS assay (AID 1346980); further: nearly all actives have a fitted effect of over 15% in size
Summary of the method: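 Wild-type CHO-K1 cells exposed to compounds for 17hr at 37 C, 5% CO2. Caspase-3/7 activity then measured by Caspase-Glo 3/7 luminescence after 30min at room temperature.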

[6] = Caspase-3/7 induction in HepG2 cells by small molecules, qHTS cell viability counter screen (AID 1346981); further: nearly all actives have a fitted effect of over 30% in size; further: potency means the concentration at half of the fitted maximal effect
Summary of the method: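 HepG2, WT, 2,000 cells/well; 5 hr pre-incubation 37 C/5% CO2; compound pin-transferred from DMSO; 16 hr exposure; CellTiter-Fluor, 1 hr; fluorescence read.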

[7] = molecular target: Nuclear receptor subfamily 1 group I member 2 (Homo sapiens) (UniProt O75469); experiment: Human pregnane X receptor (PXR) small molecule agonists, qHTS assay (AID 1346982); further: nearly all actives have a fitted effect of over 35% in size; further: potency means the concentration at half of the fitted maximal effect
Nuclear receptor subfamily 1 group I member 2 (Homo sapiens), sequence (O75469 whole entry, looked up): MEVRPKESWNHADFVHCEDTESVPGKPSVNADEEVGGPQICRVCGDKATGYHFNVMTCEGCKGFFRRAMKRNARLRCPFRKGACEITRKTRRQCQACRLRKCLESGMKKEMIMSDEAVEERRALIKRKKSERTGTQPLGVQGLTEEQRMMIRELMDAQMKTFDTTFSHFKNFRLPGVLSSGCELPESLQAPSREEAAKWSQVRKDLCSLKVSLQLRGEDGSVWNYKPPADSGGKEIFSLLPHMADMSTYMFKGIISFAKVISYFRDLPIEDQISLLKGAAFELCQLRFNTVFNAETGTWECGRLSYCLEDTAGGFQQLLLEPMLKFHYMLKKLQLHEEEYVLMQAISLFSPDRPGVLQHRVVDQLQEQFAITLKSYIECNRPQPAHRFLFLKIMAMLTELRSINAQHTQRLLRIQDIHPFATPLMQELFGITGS
Summary of the method: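 Luciferase signal from ONE-Glo (30 min, room temperature) measured activation of hPXR-driven CYP3A4 reporter expression in PXR-Luc HepG2 cells treated with compounds for 24 hr at 37 C.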

[8] = molecular target: Cytochrome P450 2C19 (Homo sapiens) (UniProt P33261); experiment: Cytochrome P450 Family 2 Subfamily C Member 19 (CYP2C19) small molecule antagonists: luciferase reporter qHTS assay (AID 1671197); further: series mostly up to about 120 µM; nearly all actives have a fitted effect of over 65% in size
Cytochrome P450 2C19 (Homo sapiens), sequence (P33261 whole entry, looked up): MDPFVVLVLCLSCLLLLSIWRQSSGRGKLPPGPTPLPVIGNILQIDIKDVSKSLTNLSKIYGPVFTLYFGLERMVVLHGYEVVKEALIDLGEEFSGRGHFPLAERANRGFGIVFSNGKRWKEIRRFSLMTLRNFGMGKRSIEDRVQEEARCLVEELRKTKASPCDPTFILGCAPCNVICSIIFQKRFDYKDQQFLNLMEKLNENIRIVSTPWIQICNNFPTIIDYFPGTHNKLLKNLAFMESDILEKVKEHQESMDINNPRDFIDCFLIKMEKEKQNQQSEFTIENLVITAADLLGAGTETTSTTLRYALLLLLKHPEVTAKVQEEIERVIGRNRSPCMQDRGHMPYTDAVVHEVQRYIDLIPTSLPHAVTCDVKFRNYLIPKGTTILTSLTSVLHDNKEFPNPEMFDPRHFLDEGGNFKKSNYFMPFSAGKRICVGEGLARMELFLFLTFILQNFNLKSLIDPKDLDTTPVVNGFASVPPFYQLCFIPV
Summary of the method: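 Luminescent readout of CYP2C19 activity: luciferin product detected 20 min after adding detection reagent. Before that, compound and enzyme-substrate mix preincubated 10 min at room temperature; NADPH-regenerating system started a 1 h, 37C reaction. Ketoconazole as positive control.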

[9] = molecular target: Voltage-gated inwardly rectifying potassium channel KCNH2 (Homo sapiens) (UniProt Q12809); experiment: Human Ether-a-go-go-Related Gene (hERG) channel small molecule antagonists: fluorescence cell-based qHTS assay (AID 1671200);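 further: hERG-expressing U2OS cells given a thallium stimulus after FluxOR II dye loading; series mostly up to about 77 µM; nearly all actives have a fitted effect of over 50% in size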
Voltage-gated inwardly rectifying potassium channel KCNH2 (Homo sapiens), sequence (Q12809 whole entry, looked up): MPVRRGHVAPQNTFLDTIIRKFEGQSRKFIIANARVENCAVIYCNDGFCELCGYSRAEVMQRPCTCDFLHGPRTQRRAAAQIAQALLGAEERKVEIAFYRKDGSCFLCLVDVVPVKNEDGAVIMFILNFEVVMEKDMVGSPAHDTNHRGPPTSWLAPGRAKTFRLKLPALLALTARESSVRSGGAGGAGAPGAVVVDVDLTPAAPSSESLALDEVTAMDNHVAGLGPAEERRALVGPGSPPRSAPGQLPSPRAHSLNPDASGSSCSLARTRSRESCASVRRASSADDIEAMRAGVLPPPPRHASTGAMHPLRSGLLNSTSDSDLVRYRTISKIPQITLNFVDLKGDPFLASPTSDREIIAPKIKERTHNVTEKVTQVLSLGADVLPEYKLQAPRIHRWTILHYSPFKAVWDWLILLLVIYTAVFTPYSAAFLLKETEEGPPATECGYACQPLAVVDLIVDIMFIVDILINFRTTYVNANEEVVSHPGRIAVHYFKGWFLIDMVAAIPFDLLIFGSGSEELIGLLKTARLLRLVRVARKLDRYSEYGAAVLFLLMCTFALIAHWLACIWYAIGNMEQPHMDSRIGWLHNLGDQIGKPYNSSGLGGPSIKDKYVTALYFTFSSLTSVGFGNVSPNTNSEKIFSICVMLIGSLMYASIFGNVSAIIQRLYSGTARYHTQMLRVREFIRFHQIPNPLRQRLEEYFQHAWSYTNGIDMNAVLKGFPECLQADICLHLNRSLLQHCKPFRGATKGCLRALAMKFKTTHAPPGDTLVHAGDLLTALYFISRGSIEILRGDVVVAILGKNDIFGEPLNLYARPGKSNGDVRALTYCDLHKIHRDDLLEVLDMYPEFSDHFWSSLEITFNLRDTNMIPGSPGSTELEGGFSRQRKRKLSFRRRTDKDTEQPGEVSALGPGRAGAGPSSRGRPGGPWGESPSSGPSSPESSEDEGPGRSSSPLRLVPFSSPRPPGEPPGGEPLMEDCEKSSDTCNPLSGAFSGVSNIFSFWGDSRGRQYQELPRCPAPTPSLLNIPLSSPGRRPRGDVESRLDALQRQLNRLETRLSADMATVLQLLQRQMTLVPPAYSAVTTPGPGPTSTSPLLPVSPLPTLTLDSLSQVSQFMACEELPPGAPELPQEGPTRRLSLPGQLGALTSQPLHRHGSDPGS
Summary of the method: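 Kinetic two-minute fluorescence traces, sampled at 1 s, were collected following thallium stimulus of U2OS cells (1000 per well) that had been cultured overnight at 37 C and loaded with FluxOR II.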

[10] = molecular target: Cytochrome P450 3A4 (Homo sapiens) (UniProt P08684); experiment: Cytochrome P450 Family 3 Subfamily A Member 4 (CYP3A4) small molecule antagonists: luciferase reporter qHTS assay (AID 1671201); further: series mostly up to about 120 µM; nearly all actives have a fitted effect of over 50% in size
Cytochrome P450 3A4 (Homo sapiens), sequence (P08684 whole entry, looked up): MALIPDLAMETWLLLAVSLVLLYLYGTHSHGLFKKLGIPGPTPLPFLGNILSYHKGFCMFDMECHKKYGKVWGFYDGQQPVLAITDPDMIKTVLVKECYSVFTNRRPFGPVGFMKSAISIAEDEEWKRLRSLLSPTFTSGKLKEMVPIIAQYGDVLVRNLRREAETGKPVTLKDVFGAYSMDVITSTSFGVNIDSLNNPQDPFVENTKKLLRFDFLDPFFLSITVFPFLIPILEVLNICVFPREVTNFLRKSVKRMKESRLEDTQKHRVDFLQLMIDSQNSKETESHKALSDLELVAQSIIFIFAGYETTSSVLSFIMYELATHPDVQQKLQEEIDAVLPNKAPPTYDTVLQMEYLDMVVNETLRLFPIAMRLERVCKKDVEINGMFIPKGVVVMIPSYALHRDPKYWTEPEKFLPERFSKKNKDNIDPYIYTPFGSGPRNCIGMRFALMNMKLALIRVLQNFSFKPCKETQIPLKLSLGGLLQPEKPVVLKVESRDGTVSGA
Summary of the method: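 Proluciferin-to-luciferin conversion by CYP3A4, NADPH-regenerated, 1 h RT; luminescence read as RLU. Ketoconazole as control.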

[11] = molecular target: Nuclear receptor subfamily 1 group I member 2 (Rattus norvegicus) (UniProt Q9R1A7); experiment: Rat pregnane X receptor (rPXR) activation by small molecules, qHTS assay (AID 1346983); details: rPXR luciferase reporter cells, One-Glo luminescence, 24 h; max activation: stronger effect = higher value; further: nearly all actives have a fitted effect of over 20% in size
Nuclear receptor subfamily 1 group I member 2 (Rattus norvegicus), sequence (Q9R1A7 whole entry, looked up): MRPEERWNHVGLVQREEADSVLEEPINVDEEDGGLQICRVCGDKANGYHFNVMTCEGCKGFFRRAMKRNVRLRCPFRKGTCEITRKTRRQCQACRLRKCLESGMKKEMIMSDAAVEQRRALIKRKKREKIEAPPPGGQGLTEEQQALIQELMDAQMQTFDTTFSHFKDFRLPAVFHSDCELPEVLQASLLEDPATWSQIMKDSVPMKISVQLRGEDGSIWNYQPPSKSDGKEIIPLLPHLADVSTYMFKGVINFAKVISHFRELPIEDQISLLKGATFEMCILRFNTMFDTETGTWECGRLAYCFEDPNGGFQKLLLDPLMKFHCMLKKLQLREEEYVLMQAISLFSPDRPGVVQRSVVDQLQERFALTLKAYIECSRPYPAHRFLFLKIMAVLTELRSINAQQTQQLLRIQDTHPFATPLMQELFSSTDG
Summary of the method: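 Cell-based rPXR activation assay: rPXR cells, 2,000 per well, rested 5hr at 37 C, then exposed to compounds in DMSO for 24 hr at 37 C. Luciferase activity read by One-Glo luminescence after 30 min at room temperature.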

[12] = molecular target: Nuclear receptor subfamily 1 group I member 2 (Homo sapiens) (UniProt O75469); experiment: CYP3A4 induction through human pregnane X receptor (PXR) by small molecules, qHTS assay (AID 1346984); further: nearly all actives have a fitted effect of over 40% in size
Summary of the method: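 Luminescence readout: luciferase signal after One-Glo (30 min, room temperature), following 3 h at 37C with 3uM final Luciferin-IPA P450 substrate. Cells were DPX-2 (HepG2, PXR/CYP3A4-luc co-transfected) dosed for 24 h.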

[13] = molecular target: Nuclear receptor subfamily 1 group I member 2 (Homo sapiens) (UniProt O75469); experiment: Human pregnane X receptor (PXR) activation by small molecules, qHTS assay (AID 1346985); further: nearly all actives have a fitted effect of over 40% in size
Summary of the method: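 DPX-2 cells (HepG2 co-transfected with a PXR response element and a CYP3A4-promoter luciferase construct) were seeded at 2,000 per well, rested 5 hr at 37C, then exposed to DMSO-dissolved compounds for 24 hr. Activation was read as luciferase luminescence.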

[14] = molecular target: Cytochrome P450 2D6 (Homo sapiens) (UniProt P10635); experiment: Cytochrome P450 Family 2 Subfamily D Member 6 (CYP2D6) small molecule antagonists: luciferase reporter qHTS assay (AID 1671196); further: nearly all actives have a fitted effect of over 50% in size; further: potency means the concentration at half of the fitted maximal effect
Cytochrome P450 2D6 (Homo sapiens), sequence (P10635 whole entry, looked up): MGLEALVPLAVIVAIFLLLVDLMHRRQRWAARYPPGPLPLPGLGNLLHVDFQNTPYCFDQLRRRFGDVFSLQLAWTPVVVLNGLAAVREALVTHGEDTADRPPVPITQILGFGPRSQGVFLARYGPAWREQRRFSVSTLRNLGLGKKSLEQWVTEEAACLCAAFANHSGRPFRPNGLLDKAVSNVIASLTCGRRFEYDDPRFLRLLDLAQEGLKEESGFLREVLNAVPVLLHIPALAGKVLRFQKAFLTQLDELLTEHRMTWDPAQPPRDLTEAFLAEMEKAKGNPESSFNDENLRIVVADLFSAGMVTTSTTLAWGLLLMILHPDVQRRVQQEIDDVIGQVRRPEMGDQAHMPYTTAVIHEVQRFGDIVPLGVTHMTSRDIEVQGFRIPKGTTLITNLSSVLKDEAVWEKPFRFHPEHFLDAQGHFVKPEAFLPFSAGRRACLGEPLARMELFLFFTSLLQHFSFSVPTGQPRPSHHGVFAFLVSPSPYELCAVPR
Summary of the method: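 Read-out is luminescence from luciferin formed by CYP2D6 turnover of a proluciferin substrate, recorded as relative luminescence units. Reactions ran 1 h at room temperature after NADPH regeneration solution was added.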

[15] = molecular target: Cytochrome P450 1A2 (Homo sapiens) (UniProt P05177); experiment: Cytochrome P450 Family 1 Subfamily A Member 2 (CYP1A2) small molecule antagonists: luciferase reporter qHTS assay (AID 1671199); further: nearly all actives have a fitted effect of over 50% in size; further: potency means the concentration at half of the fitted maximal effect
Cytochrome P450 1A2 (Homo sapiens), sequence (P05177 whole entry, looked up): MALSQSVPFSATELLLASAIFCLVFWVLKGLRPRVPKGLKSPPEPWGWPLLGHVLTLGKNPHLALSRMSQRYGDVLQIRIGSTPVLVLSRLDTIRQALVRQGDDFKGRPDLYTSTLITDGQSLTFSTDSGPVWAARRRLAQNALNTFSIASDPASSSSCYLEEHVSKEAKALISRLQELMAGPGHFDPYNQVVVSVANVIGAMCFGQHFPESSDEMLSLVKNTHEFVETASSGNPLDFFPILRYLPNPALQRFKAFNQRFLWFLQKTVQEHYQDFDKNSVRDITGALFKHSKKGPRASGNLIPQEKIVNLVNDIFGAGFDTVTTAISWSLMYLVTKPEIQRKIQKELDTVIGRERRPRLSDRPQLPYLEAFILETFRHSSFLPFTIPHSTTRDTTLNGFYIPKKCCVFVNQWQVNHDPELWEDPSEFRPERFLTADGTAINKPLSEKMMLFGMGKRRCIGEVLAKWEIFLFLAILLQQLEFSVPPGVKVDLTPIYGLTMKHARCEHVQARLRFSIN
Summary of the method: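 P450-Glo CYP1A2, 1536-well qHTS: enzyme/proluciferin substrate + cpd (DMSO), 10 min RT; NADPH regen, 1 h RT; detection reagent, 20 min; luminescence, RLU.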

[16] = molecular target: Cytochrome P450 2C9 (Homo sapiens) (UniProt P11712); experiment: Cytochrome P450 Family 2 Subfamily C Member 9 (CYP2C9) small molecule antagonists: luciferase reporter qHTS assay (AID 1671198); further: nearly all actives have a fitted effect of over 50% in size; further: potency means the concentration at half of the fitted maximal effect
Cytochrome P450 2C9 (Homo sapiens), sequence (P11712 whole entry, looked up): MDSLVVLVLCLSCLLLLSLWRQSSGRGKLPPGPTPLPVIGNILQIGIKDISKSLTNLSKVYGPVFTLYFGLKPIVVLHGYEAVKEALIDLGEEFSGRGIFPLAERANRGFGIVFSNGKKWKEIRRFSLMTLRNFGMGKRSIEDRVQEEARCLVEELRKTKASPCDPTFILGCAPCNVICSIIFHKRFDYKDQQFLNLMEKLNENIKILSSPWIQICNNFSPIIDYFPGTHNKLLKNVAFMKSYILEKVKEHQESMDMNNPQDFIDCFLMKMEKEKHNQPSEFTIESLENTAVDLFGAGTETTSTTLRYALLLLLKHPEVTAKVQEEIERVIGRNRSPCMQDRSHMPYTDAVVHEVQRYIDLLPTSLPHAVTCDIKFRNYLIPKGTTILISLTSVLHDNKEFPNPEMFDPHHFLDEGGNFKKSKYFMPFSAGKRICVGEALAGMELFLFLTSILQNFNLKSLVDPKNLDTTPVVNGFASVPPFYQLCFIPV
Summary of the method: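 P450-Glo proluciferin substrate with CYP2C9 enzyme; 10 min RT preincubation, then NADPH regeneration 1 h at 37C; luciferin detection reagent 20 min RT, luminescence in relative luminescence units.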

Structure (SMILES)	Potency [1]	Potency [2]	Potency [3]	Potency [4]	Potency [5]	Potency [6]	Potency [7]	Potency [8]	Potency [9]	Potency [10]	max activation [11]	Potency [12]	Potency [13]	Potency [14]	Potency [15]	Potency [16]
CCC(C)(C)OC	inactive	inactive	inactive	inactive	inactive	inactive	inactive	inactive	inactive	inactive	–	–	–	–	–	–
C[C@H]1c2cccc(O)c2C(O)=C2C(=O)[C@]3(O)C(O)=C(C(N)=O)C(=O)[C@@H](N(C)C)[C@@H]3[C@@H](O)[C@@H]21	inactive	inactive	inactive	inactive	inactive	–	inactive	inactive	inactive	inactive	-4.08%	inactive	inactive	inactive	inactive	–
C=C1CCC2CC1C2(C)C (stereo unspecified)	inactive	inactive	inactive	inactive	inactive	–	inactive	inactive	inactive	inactive	–	–	–	inactive	inactive	inactive
C=C1c2cccc(O)c2C(O)=C2C(=O)[C@]3(O)C(O)=C(C(N)=O)C(=O)[C@@H](N(C)C)[C@@H]3[C@@H](O)[C@H]12	inactive	inactive	inactive	inactive	inactive	–	inactive	inactive	inactive	–	-2.64%	inactive	inactive	inactive	inactive	–
CN(C)CCN1C(=O)c2ccccc2N(C)c2ccccc21	inactive	inactive	inactive	inactive	inactive	inactive	–	inactive	inactive	inactive	5.5%	inactive	–	–	inactive	–
C1C[C@@H]2[C@H]3CC[C@H](C3)[C@@H]2C1	inactive	inactive	inactive	inactive	inactive	inactive	inactive	–	inactive	–	–	–	–	–	–	inactive
CC1(C)S[C@@H]2[C@H](NC(=O)C(c3ccccc3)S(=O)(=O)O)C(=O)N2[C@H]1C(=O)O (stereo partly specified)	inactive	inactive	inactive	inactive	inactive	–	inactive	inactive	inactive	inactive	–	–	–	inactive	–	inactive
O[C@@H]1CO[C@H]2[C@@H]1OC[C@@H]2O	inactive	inactive	inactive	inactive	inactive	–	inactive	inactive	inactive	inactive	-1.59%	inactive	inactive	inactive	inactive	inactive
CO[C@]1(NC(=O)CSC(F)F)C(=O)N2C(C(=O)O)=C(CSc3nnnn3CCO)CO[C@H]21	inactive	inactive	inactive	inactive	inactive	inactive	–	inactive	inactive	inactive	–	–	–	–	inactive	–
CCCCN1CCCC1C(=O)Nc1c(C)cc(C)cc1C (stereo unspecified)	inactive	inactive	inactive	inactive	inactive	inactive	–	–	inactive	–	14.6%	–	–	3.09 µM (active)	inactive	inactive
CC(O)c1ccccc1 (stereo unspecified)	inactive	inactive	inactive	inactive	inactive	–	inactive	inactive	inactive	inactive	–	–	–	inactive	–	inactive
CC(CN(C)C)C(C)(O)Cc1ccc(Cl)cc1 (stereo unspecified)	inactive	inactive	inactive	inactive	inactive	–	inactive	inactive	–	–	-1.26%	–	inactive	6.17 µM (active)	inactive	inactive
Clc1cc(Cl)nc(Cl)n1	inactive	inactive	inactive	inactive	inactive	inactive	inactive	–	inactive	inactive	–	–	–	–	36 µM (active)	inactive
O=C1c2ccccc2C(=O)c2c(O)c(O)cc(O)c21	inactive	54.5 µM (active)	inactive	48.6 µM (active)	inactive	54.5 µM (active)	inactive	–	inactive	inactive	–	–	–	–	35.6 µM (active)	63.3 µM (active)
CCCCCCCCN	inactive	inactive	inactive	inactive	inactive	inactive	27 µM (active)	inactive	inactive	inactive	–	–	–	–	inactive	–
CCCCCC[C@@H](O)C/C=C\CCCCCCCC(=O)OCC(O)CO (stereo partly specified)	inactive	inactive	inactive	inactive	inactive	inactive	34.4 µM (active)	–	inactive	–	–	–	–	–	inactive	11.2 µM (active)
OC1(c2ccccc2)CCNCC1	inactive	inactive	inactive	inactive	inactive	inactive	inactive	–	inactive	inactive	–	–	–	–	inactive	inactive
CC[N+](CC)(CCNC(=O)C(=O)NCC[N+](CC)(CC)Cc1ccccc1Cl)Cc1ccccc1Cl	inactive	inactive	inactive	inactive	inactive	–	inactive	inactive	inactive	inactive	-3.21%	inactive	inactive	15.5 µM (active)	–	inactive
CCOC(=O)OC(C)OC(=O)[C@@H]1N2C(=O)[C@@H](NC(=O)[C@H](N)c3ccccc3)[C@H]2SC1(C)C (stereo partly specified)	inactive	inactive	inactive	inactive	inactive	inactive	–	–	inactive	–	0.482%	–	–	–	–	–
